# Pf Dd2 inh: P. falciparum Dd2 growth inhibitors, primary screen, SYBR Green fluorescence, single dose replicates; 72 h; hits give low values; hit rate 2.3% among 94,000; activity change, % at 10 µM; in the data active = activity change below about -80%
# C diff HTS: C. difficile growth inhibitors, primary screen, HTS; Clostridium difficile clinical isolate growth, OD600, 24 h; hits give low values; growth activity, negative = inhibition, % at 16 µg/mL (by protocol); hit rate 0.25% among 86,000;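 active = mean growth activity at or below -80% and every replicate also at or below -80%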;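 also: 0% = DMSO wells and -100% = levofloxacin 16 µg/mL wells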
# T cruzi growth: T. cruzi intracellular proliferation inhibitors, primary screen, cell-based, beta-gal Tulahuen parasites, NIH3T3 host, luminescence. hit rate 5.9% among 77,000. T. cruzi beta-gal in NIH3T3, GalScreen luminescence, 90 h. inhibition, % at 8.34 µM;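 active = mean inhibition above about 93%, with at least 55% of replicates each passing it, limit read from the data, passing the limit was not always enough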
# Starred values were filed as active, the others as inactive; . = no result given. In the library only some 6.7% were active in any assay of this set; here they are far more common.
SMILES,Pf Dd2 inh,C diff HTS,T cruzi growth
C[C@H]1CCCCO[C@H](CN(C)C(=O)Nc2ccccc2)[C@@H](C)CN([C@@H](C)CO)C(=O)c2cc(NC(=O)Cc3ccccc3)ccc2O1,-51,.,40
C[C@@H]1CN([C@H](C)CO)S(=O)(=O)c2ccc(C#Cc3ccccn3)cc2O[C@@H]1CN(C)C(=O)C1CC1,9,-4,53
COCC(=O)Nc1ccc2c(c1)C(=O)N(C)C[C@H](OC)[C@H](C)CN(Cc1cccc(F)c1)[C@@H](C)CO2,-82*,.,41
C[C@@H]1CN([C@@H](C)CO)C(=O)c2cccc(NC(=O)Nc3ccc(C(F)(F)F)cc3)c2O[C@@H]1CN(C)C,-29,16,.
COc1ccc2c3c([nH]c2c1)[C@H](CO)N(C(=O)c1ccc(F)cc1)CC31CN(C(=O)CC2CC2)C1,3,-4,.
COc1ccc2c3c([nH]c2c1)[C@@H](CO)N(Cc1cccc(Cl)c1)CC31CCN(C(C)=O)CC1,-88*,7,.
COc1ccc(CN2C[C@H](C)[C@H](OC)CN(C)C(=O)c3cc(NC(=O)c4nc5ccccc5s4)ccc3OC[C@@H]2C)cc1,-83*,.,.
COc1ccc(S(=O)(=O)N(C)C[C@@H]2OCCCC[C@@H](C)Oc3ccc(NC(=O)Nc4cccc5ccccc45)cc3C(=O)N([C@@H](C)CO)C[C@@H]2C)cc1,-83*,8,23
Cc1noc(C)c1NC(=O)N1C[C@H](O)COC[C@H]2O[C@@H](CC(=O)NCC3CC3)CC[C@@H]21,.,-5,4
CCCN(C)C[C@@H]1Oc2ncc(C#Cc3cccc(OC)c3)cc2C(=O)N([C@H](C)CO)C[C@@H]1C,-45,28,.
COc1ccc2c3c([nH]c2c1)[C@@H](CO)N(Cc1ccccc1)CC31CCN(C(C)=O)CC1,20,.,.
CN1C(=O)c2cc(NC(=O)Cc3cccs3)ccc2OC[C@H]2O[C@H](CC(=O)NCC3CC3)CC[C@H]21,7,4,-36
COc1ccc(S(=O)(=O)Nc2ccc3c(c2)C(=O)N([C@@H](C)CO)C[C@H](C)[C@H](CN(C)C(=O)Nc2cccc4ccccc24)OCCCC[C@H](C)O3)cc1,-86*,.,82
C[C@@H]1CN([C@H](C)CO)C(=O)c2ccccc2-c2ccccc2CO[C@@H]1CN(C)Cc1ccc(O)cc1,-44,.,-52
Cc1ccccc1S(=O)(=O)N(C)C[C@@H]1OCc2ccccc2-c2ccccc2C(=O)N([C@@H](C)CO)C[C@@H]1C,-57,-11,94
C[C@@H]1CCCCO[C@H](CN(C)CC2CC2)[C@H](C)CN([C@@H](C)CO)C(=O)c2cc(NC(=O)Cc3ccccc3)ccc2O1,-77,.,72
N#C[C@H]1[C@H](c2ccc(C3=CCCCC3)cc2)[C@@H](CO)N1S(=O)(=O)c1cccc(F)c1,2,5,47
CN(C)C(=O)C[C@H]1CC[C@@H]2[C@H](COc3ccc(NC(=O)c4ccc(F)c(F)c4)cc3C(=O)N2C)O1,4,2,8
COc1ccccc1C#Cc1ccc2c(c1)O[C@H](CN(C)Cc1ccncc1)[C@H](C)CN([C@@H](C)CO)S2(=O)=O,-75,-5,130
C[C@@H]1CN([C@@H](C)CO)C(=O)c2cc(NC(=O)Nc3ccccc3)ccc2O[C@@H](C)CCCCO[C@@H]1CN(C)C(=O)Nc1ccc2c(c1)OCO2,-49,3,11
C[C@H]1CN([C@@H](C)CO)C(=O)c2c(c3ccccc3n2C)-c2ccccc2CO[C@@H]1CN(C)S(=O)(=O)c1cccs1,-86*,7,94
C[C@@H]1CCCCO[C@@H](CN(C)Cc2ccc(Cl)c(Cl)c2)[C@H](C)CN([C@H](C)CO)C(=O)c2cc(NC(=O)Nc3ccccc3)ccc2O1,-83*,15,73
C[C@@H]1CCCCO[C@@H](CN(C)C(=O)Nc2ccc(C(F)(F)F)cc2)[C@H](C)CN([C@H](C)CO)C(=O)c2cc(NC(=O)Nc3ccc(F)cc3)ccc2O1,-46,7,95
C[C@@H]1CCCCO[C@@H](CN(C)S(=O)(=O)c2ccc(Cl)cc2)[C@H](C)CN([C@H](C)CO)C(=O)c2cc(NS(=O)(=O)c3ccc(Cl)cc3)ccc2O1,-62,1,62
CO[C@@H]1CN(C)C(=O)c2ccc(NC(=O)Nc3cccc(F)c3)cc2OC[C@@H](C)N(C(C)=O)C[C@H]1C,-62,.,1
SMILES,Pf Dd2 inh,C diff HTS,T cruzi growth
O=C(c1ccccc1F)N1CC[C@@H]2[C@H]1c1cc(C#Cc3ccccc3F)ccc1N[C@@H]2CO,-12,-8,90
COc1ccccc1CN1CC[C@@H]2[C@H](CO)Nc3ccc(C#Cc4ccccc4)cc3[C@@H]21,-51,-99*,-16
O=C(C[C@H]1CC[C@H]2[C@@H](COC[C@H](O)CN2Cc2nccs2)O1)NCc1ccc(F)cc1,8,6,-27
COc1ccc(NC(=O)O[C@H]2[C@H](OC(=O)Nc3ccc4c(c3)OCO4)[C@H](OC(=O)Nc3ccc4c(c3)OCO4)[C@@H](OC)O[C@@H]2CO)cc1,.,14,.
CO[C@H]1CN(C)C(=O)c2ccc(NC(=O)c3ccccc3)cc2OC[C@@H](C)N(C(=O)C2CC2)C[C@@H]1C,-23,-17,-35
COc1cccc(S(=O)(=O)N(C)C[C@@H]2Oc3ncc(C#Cc4ccc(OC)c(OC)c4)cc3C(=O)N([C@H](C)CO)C[C@@H]2C)c1,-92*,4,60
CO[C@H]1CN(C)C(=O)c2cc(NC(=O)CC(F)(F)F)ccc2OC[C@@H](C)NC[C@@H]1C,22,-2,.
N#C[C@@H]1[C@@H](c2ccc(C#Cc3ccccc3F)cc2)[C@@H](CO)N1C(=O)C1CC1,-5,0,78
COc1ccc2c3c([nH]c2c1)[C@H](CO)N(Cc1ccccc1Cl)CC31CCN(C(C)=O)CC1,-89*,8,.
C[C@@H]1CN([C@@H](C)CO)C(=O)Cc2cc(NC(=O)CCC(F)(F)F)ccc2O[C@H]1CN(C)C(=O)Nc1cccc2ccccc12,-37,-10,-14
C[C@@H]1CCCCO[C@H](CN(C)Cc2ccc(C(F)(F)F)cc2)[C@@H](C)CN([C@@H](C)CO)C(=O)c2cc(NC(=O)Nc3ccc(F)cc3)ccc2O1,-80,.,93
CC(=O)N(C)C[C@H]1Oc2ncc(/C=C/c3ccccc3)cc2C(=O)N([C@@H](C)CO)C[C@H]1C,10,-1,2
C[C@@H]1CCCCO[C@H](CN(C)C(=O)Nc2ccc(F)cc2)[C@H](C)CN([C@@H](C)CO)C(=O)c2cc(NC(=O)CCCN(C)C)ccc2O1,18,4,17
CO[C@H]1CN(C)C(=O)c2cc(NC(=O)c3ccccc3F)ccc2OC[C@@H](C)N(C)C[C@H]1C,5,.,-25
C[C@@H]1CN([C@H](C)CO)C(=O)c2cc(NC(=O)C3CCCCC3)ccc2O[C@@H](C)CCCCO[C@@H]1CN(C)C(=O)NC1CCCCC1,-64,6,65
C[C@@H]1CCCCO[C@H](CN(C)S(=O)(=O)c2ccccc2)[C@@H](C)CN([C@@H](C)CO)C(=O)c2cc(NC(=O)C3CCCCC3)ccc2O1,-80*,-2,45
C[C@@H]1CN([C@@H](C)CO)C(=O)Cc2cc(NS(=O)(=O)c3ccc(F)cc3)ccc2O[C@H]1CN(C)Cc1ccc(C(=O)Nc2ccccc2N)cc1,-61,1,.
C[C@@H]1CN([C@H](C)CO)C(=O)c2cc(NC(=O)NC3CCCCC3)ccc2O[C@@H](C)CCCCO[C@@H]1CN(C)S(=O)(=O)c1ccc(F)cc1,-84*,19,34
O=S(=O)(N[C@@H]1CC[C@H](CCn2cc(C3(O)CCCC3)nn2)O[C@H]1CO)c1ccc(F)cc1,5,-1,-28
COc1cccc(S(=O)(=O)N2CC[C@H]3[C@@H](CO)N(C)c4ccc(C#Cc5ccc(F)cc5)cc4[C@H]32)c1,-34,-99*,35
